The nature of experiment [1]: Her2 expression decrease, cell viability multiplex – SKBR3 breast tumor cells, AlphaScreen, ATP viability, primary screen (AID 461;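 active = Her2 level under about 52% in both replicate screens, with viability over 70% of control, limit read from the data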;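 for Her2 level: lower value means less Her2 protein in the cells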;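 for viability: percent of carrier control wells set as 100% viability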). Conditions: SKBR3 Her2 protein level, 18-24 h, measured here: SKBR3 viability, ATP luminescence, at 10 µM. On the technique in general: In Alpha technology, singlet oxygen from a donor bead excites a nearby acceptor bead.
Experiment [2] deals with Receptor tyrosine-protein kinase erbB-2 (Homo sapiens) (UniProt P04626). The experiment is described as above. Conditions: 18-24 h, at 10 µM, stronger effect = lower value.
Experiment [3] in a line: reduced viability of SK-BR-3 breast cancer cells – cell-based, 24 h, human, pilot screen (AID 572;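 active = viability at or below 10% of carrier control in both of two separate runs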;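 note: compound exposure lasted between 18 and 24 h rather than exactly 24 h; 100% = carrier-treated control wells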). To be noted: SK-BR-3 viability, CellTiter-Glo luminescence, at 10 µM, stronger effect = lower value. A general note: Cellular ATP, detected with luciferase, serves as a proxy for viable cell number.
A short description of experiment [4]: HUVEC growth inhibition – cell-based, human, primary screen (AID 575).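 Note: 100% = median of untreated cell wells with 0.1% DMSO on each plate.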 Conditions: HUVEC proliferation, CellTiter-Glo luminescence, 72 h; at 10 µM; stronger effect = lower value.
Experiment [5] is described as follows: H69AR cell proliferation blockers – human, duplicate replicates, primary screen (AID 580;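 active = viability at or under a set limit in both replicates, limit being median viability minus 3 SD, cut at about 48% in these data, passing the limit was not always enough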;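 note: 100% = mean luminescence of untreated wells and 0% = no signal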). To be noted: H69AR lung tumor cells viability, ATP luminescence, 72 h; at 10 µM; stronger effect = lower value.
The nature of experiment [6]: MRP1 drug-resistance reversers in H69AR cells – cell-based, doxorubicin co-treatment, pilot screen (AID 601;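 active = viability loss from added drug above about 55%, and viability with drug at most 40%, in both replicates, limit read from the data, passing the limit was not always enough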). Conditions: CellTiter-Glo, 72 h, at 10 µM; for differential viability (reversal): stronger effect = higher value.
Experiment [7] in a line: yeast transport mutant growth inhibition pilot in 384-well plates, post-Golgi transport modulator project (AID 636; in the data active = inhibition above about 31%). To be noted: absorbance 615 nm, about 18 h, stronger effect = higher value.
Experiment [8] is described as follows: growth suppression of yeast trafficking mutant, preliminary HTS, modulators of trafficking downstream of Golgi apparatus project, 1536-format plate, OD 615 nm (AID 637; in the data active = inhibition above about 30%). Conditions: yeast transport mutant growth, absorbance 615 nm, 18 h; stronger effect = higher value.
The nature of experiment [9]: S. cerevisiae growth inhibition in permissive medium (OD615), pilot counter-assay for S. cerevisiae lifespan shortening project, permissive growth control (AID 705;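 active = growth inhibition above 25% in both replicates, a cutoff set 3 SD above the mean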). Conditions: OD615, 24 h, at 10 µM, stronger effect = higher value.
Experiment [10] in a line: S. cerevisiae growth inhibition in restrictive medium, OD615, pilot screen, restrictive growth control, yeast lifespan reduction project (AID 706;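 active = growth inhibition above a set limit, 3 SD over mean compound inhibition, in both replicates, cut at about 43% in these data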;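 note: modified DeaD lifespan yeast strain shifted to restrictive glucose medium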). To be noted: OD615, 48 h, at 10 µM, stronger effect = higher value.
A short description of experiment [11]: doxorubicin toxicity protection in MRP-1 cells – H69AR cells, CellTiter-Glo, duplicate, MRP-1 activator project, pilot screen (AID 807;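 active = viability increase at or above a cutoff of the median across tested compounds plus 3 SD, cut at about 8.5% in these data, passing the limit was not always enough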;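 note: compound pretreatment 18-22 h then 72 h combined with doxorubicin; 0% = doxorubicin alone and 100% = vehicle without doxorubicin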). Conditions: H69AR viability with doxorubicin, CellTiter-Glo luminescence; at 10 µM; stronger effect = higher value.
Experiment [12] in a line: viability of HCT116 without oncogenic beta-catenin – human colon tumor cells, pilot screen (AID 823;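 active = cell viability at or below a set limit in both duplicate runs, the limit being the all-compound median minus 4 SD, cut at about 23% in these data, passing the limit was not always enough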;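 note: 0% = wells killed by 20 µM Hyamine and 100% = untreated DMSO cell wells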). Conditions: HCT116 beta-catenin knockout viability, CellTiter-Glo, 60 h; at 10 µM; stronger effect = lower value.
Experiment [13] can be described thus: viability of PTEN-null HCT116 cells – cell-based, HCT116 clonal line, CellTiter-Glo, pilot screen (AID 824;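 active = viability at or below 27.92% in each of two runs, the all-compound median minus 4 SD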;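 note: 0% = 20 µM Hyamine control and 100% = vehicle cell control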). Conditions: HCT116 PTEN-deleted viability, 60 h, at 10 µM, stronger effect = lower value.
Experiment [14] is described as follows: RAM pathway blockade in budding yeast – dse1pr::URA3 reporter, 5-FOA selection, pilot screen (AID 869;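 active = inhibition over a set limit, the all-compound mean plus 3 SD, in both replicate runs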;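 note: 0% = DMSO wells with no growth and 100% = 10 µM 1-NA-PP1 with full growth; RAM network block rescues cells from 5-FOA so hits raise OD615 growth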). To be noted: S. cerevisiae dse1pr::URA3 5-FOA growth, OD615, 2 d; at 10 µM; stronger effect = higher value; strain carries analog-sensitive mutant Cbk1 kinase.
Setting [15] is: H69AR cells + 2 uM doxorubicin, measured here: viability with 2 uM doxorubicin, stronger effect = lower value.
The mark [16] stands for this setting: H69AR cells, compound alone cytotoxicity.

Records with an inconclusive call do not appear. The source made the active and inactive calls.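 Rule for the calls, unless noted: active = viability at or below 30% in both replicate assays; inconclusive = viability at or below 30% in just one of the two assays; inactive = the rest.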

Sequence of Receptor tyrosine-protein kinase erbB-2 (Homo sapiens) (P04626 whole entry, looked up): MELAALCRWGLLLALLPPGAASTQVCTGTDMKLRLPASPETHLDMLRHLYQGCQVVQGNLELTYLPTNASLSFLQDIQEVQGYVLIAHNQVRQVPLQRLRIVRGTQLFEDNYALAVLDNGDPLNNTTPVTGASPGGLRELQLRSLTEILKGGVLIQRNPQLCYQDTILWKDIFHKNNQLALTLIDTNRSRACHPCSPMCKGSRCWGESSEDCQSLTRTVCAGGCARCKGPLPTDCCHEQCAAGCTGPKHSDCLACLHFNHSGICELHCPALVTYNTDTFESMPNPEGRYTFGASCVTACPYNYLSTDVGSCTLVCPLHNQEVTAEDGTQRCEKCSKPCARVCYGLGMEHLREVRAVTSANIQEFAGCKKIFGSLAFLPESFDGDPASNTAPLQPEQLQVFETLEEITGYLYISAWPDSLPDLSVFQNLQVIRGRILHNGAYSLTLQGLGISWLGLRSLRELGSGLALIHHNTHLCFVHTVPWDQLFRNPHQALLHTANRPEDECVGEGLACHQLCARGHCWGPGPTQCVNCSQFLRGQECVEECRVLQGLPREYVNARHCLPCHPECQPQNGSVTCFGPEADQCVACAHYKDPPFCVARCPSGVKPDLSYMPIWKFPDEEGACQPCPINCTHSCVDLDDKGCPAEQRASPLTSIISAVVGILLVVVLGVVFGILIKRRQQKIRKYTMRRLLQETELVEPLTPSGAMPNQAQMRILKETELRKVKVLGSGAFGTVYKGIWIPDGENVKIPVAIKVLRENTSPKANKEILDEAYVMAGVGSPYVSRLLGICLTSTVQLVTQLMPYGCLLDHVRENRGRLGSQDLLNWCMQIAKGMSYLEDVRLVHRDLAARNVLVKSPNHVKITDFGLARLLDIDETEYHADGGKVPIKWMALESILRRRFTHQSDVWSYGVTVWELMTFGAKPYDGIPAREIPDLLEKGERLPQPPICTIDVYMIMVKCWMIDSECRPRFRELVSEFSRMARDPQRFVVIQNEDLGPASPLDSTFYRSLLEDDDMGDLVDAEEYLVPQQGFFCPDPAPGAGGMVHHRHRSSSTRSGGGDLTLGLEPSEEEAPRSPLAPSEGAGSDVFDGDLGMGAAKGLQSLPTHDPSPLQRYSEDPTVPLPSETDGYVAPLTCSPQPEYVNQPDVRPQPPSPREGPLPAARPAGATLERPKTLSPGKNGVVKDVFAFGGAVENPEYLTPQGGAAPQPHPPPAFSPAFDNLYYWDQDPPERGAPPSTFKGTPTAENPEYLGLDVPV

For `COc1ccc(N2C(=O)CC(N3CCCC4CCCCC43)C2=O)cc1` (configuration not stated), the viability (as a rule, a read-out of living cells in per cent, often relative to untreated cells) in [1] is 102%; in [3] it was 102% (inactive); in experiment [4], 109% (inactive); in experiment [5] it was 90.8% (inactive); in [6] (setting [15]), 81.5%; in [6] (setting [16]) it was 90.8%. Moreover, the viability in [12] was 98.3% (inactive); in [13], 101% (inactive). The Her2 level in experiment [2] is 125% (inactive). In experiment [6] (H69AR cells + 2 uM doxorubicin), the differential viability (reversal) is 9.28% (inactive). In addition, the values for the inhibition in experiment [7], in experiment [8] and in experiment [14] were -4.03% (inactive), -6.83% (inactive) and 0.71% (inactive), respectively. Further, the growth inhibition in [9] is -3.32% (inactive); in experiment [10], 3.25% (inactive). Also, the viability increase in experiment [11] was -0.71% (inactive).

`O=C(COC(=O)c1cnccn1)c1ccc(OC(=O)c2ccccc2)cc1`: the viability in experiment [1] is 104%; in [3], 104% (inactive); in [4], 87.8% (inactive); in [5] it was 96.2% (inactive); in experiment [6] (setting [15]) it was 98.3%; in [6] (setting [16]) it was 96.2%. In addition, the viability was 93.3% (inactive) in [12] and 95.2% (inactive) in [13]. The Her2 level in [2] is 100% (inactive). The differential viability (reversal) in experiment [6] (H69AR cells + 2 uM doxorubicin) was -2.16% (inactive). For the same compound, the inhibition – broadly, the change of the read-out against control, counted positive when it falls – was -1.67% (inactive) in experiment [7], 5.67% (inactive) in experiment [8] and 2.84% (inactive) in experiment [14]. The growth inhibition in experiment [9] is -19.2% (inactive); in experiment [10], -15.1% (inactive). Also, the viability increase in [11] is -0.85% (inactive).

As to `Cn1c(=N)c(S(=O)(=O)c2ccccc2)cc2c(=O)n3ccccc3nc21`, the viability is 83.5% in experiment [1], 83.5% (inactive) in experiment [3], 83% (inactive) in [4] and 75% (inactive) in experiment [5]. For the same compound, in experiment [2], the Her2 level was 108% (inactive). Besides, the figures for the inhibition in experiment [7] and in experiment [8] were 3.87% (inactive) and 31.8% (active), respectively.

With `CCOC(=O)C1CCCN(c2c(Nc3ccc(C)c(C)c3)c(=O)c2=O)C1` (configuration not stated), the viability in experiment [1] is 84%; in experiment [3] it was 84% (inactive); in experiment [4], 91.7% (inactive); in [5], 87.6% (inactive). Moreover, in experiment [2], the Her2 level was 99% (inactive). Also, the inhibition in experiment [7] was 0% (inactive); in experiment [8], -4.43% (inactive).

Turning to `N#Cc1c(N)nc(SCc2ccncc2)c(C#N)c1-c1cccs1`, the viability in experiment [1] is 98.5%; in experiment [3], 98.5% (inactive); in experiment [4], 79% (inactive); in [6] (setting [15]) it was 14.9%; in [6] (setting [16]), 52.3%. The Her2 level in experiment [2] is 71% (inactive). For the same compound, in experiment [6] (H69AR cells + 2 uM doxorubicin), the differential viability (reversal) is 37.4% (inactive). Further, the inhibition in experiment [7] was -0.53% (inactive); in experiment [8], 7.74% (inactive).

For `O=C(COc1ccccc1)N1CCN(c2ncnc3c2cnn3-c2ccccc2)CC1`, the viability in [1] was 97%; in experiment [3] it was 97% (inactive); in experiment [4] it was 58.6% (inactive); in [5], 74.8% (inactive). The Her2 level in experiment [2] is 77% (inactive). Further, the inhibition in [7] is -8.77% (inactive); in experiment [8] it was -3.65% (inactive).

As for `CC1CC(C)CN(c2ncnc3c2cnn3-c2ccc(Cl)cc2)C1` (configuration not stated), the viability was 91.5% in experiment [1]; 91.5% (inactive) in experiment [3]; 88.5% (inactive) in experiment [4]; 80.6% (inactive) in experiment [5]; 76.9% in experiment [6] (setting [15]); 80.6% in experiment [6] (setting [16]). The viability in [12] is 88.1% (inactive); in [13], 95.3% (inactive). Moreover, the Her2 level in [2] is 89.5% (inactive). The differential viability (reversal) in [6] (H69AR cells + 2 uM doxorubicin) was 3.71% (inactive). In addition, the inhibition was 0.53% (inactive) in experiment [7], -1.64% (inactive) in experiment [8] and 2.44% (inactive) in [14]. Also, the results for the growth inhibition in experiment [9] and in experiment [10] were -5.74% (inactive) and -8.12% (inactive), respectively. Moreover, the viability increase in experiment [11] was 5.58% (inactive).

Consider `CCc1nc(N)nc(N)c1-c1ccc(Cl)cc1`, for which the viability is 103% in experiment [1]; 103% (inactive) in experiment [3]; 117% (inactive) in experiment [4]; 95.8% in experiment [6] (setting [15]); 35.9% in experiment [6] (setting [16]). The Her2 level in [2] was 79% (inactive). Moreover, the differential viability (reversal) in experiment [6] (H69AR cells + 2 uM doxorubicin) was -59.9% (inactive).

Take `COc1ccc(OC)c(NC(=O)CCNS(=O)(=O)c2cccs2)c1`: the viability in [1] is 95%; in [3], 95% (inactive); in [4] it was 92.4% (inactive); in experiment [5], 99.8% (inactive); in experiment [6] (setting [15]), 94.2%; in experiment [6] (setting [16]), 99.8%. Also, the viability in experiment [13] was 96.1% (inactive). For the same compound, the Her2 level in experiment [2] was 103% (inactive). Moreover, in experiment [6] (H69AR cells + 2 uM doxorubicin), the differential viability (reversal) is 5.6% (inactive). The inhibition in experiment [7] is -3.6% (inactive); in experiment [8], 23.3% (inactive); in experiment [14] it was 2.21% (inactive). Besides, the figures for the growth inhibition in experiment [9] and in experiment [10] were -2.31% (inactive) and 13.9% (inactive), respectively. For the same compound, in experiment [11], the viability increase was -2.82% (inactive).

Consider `Cc1ccc(Cn2nnc3c(=O)[nH]c(C4CCN(S(=O)(=O)c5ccc(F)cc5)CC4)nc32)cc1`, for which the viability in experiment [1] was 90.5%; in [3], 90.5% (inactive); in experiment [4], 76.4% (inactive); in experiment [5], 86.2% (inactive). Besides, the Her2 level in experiment [2] is 106% (inactive). Further, the inhibition in experiment [7] is -1.73% (inactive); in experiment [8] it was -5.16% (inactive).

In the case of `CCOc1cccc(-n2nnnc2-c2ccc(OC)cc2)c1`, the viability in experiment [1] is 107%; in experiment [3], 107% (inactive); in experiment [4], 49.9% (inactive); in experiment [6] (setting [15]) it was 60.4%; in experiment [6] (setting [16]) it was 12.5%. The Her2 level in experiment [2] is 90% (inactive). In experiment [6] (H69AR cells + 2 uM doxorubicin), the differential viability (reversal) is -47.9% (inactive). Further, the figures for the inhibition in experiment [7] and in experiment [8] were -1.04% (inactive) and -4.6% (inactive), respectively.

For the compound `CCOC(=O)c1sc(NC(=O)c2c(C)nn(Cc3ccccc3)c2C)cc1C`, the viability was 82.5% in experiment [1]; 82.5% (inactive) in experiment [3]; 44.6% (inactive) in [4]; 46.8% in [6] (setting [15]); 38.1% in experiment [6] (setting [16]). Besides, the Her2 level in experiment [2] was 90.5% (inactive). For the same compound, the differential viability (reversal) in experiment [6] (H69AR cells + 2 uM doxorubicin) is -8.76% (inactive). The inhibition was -10% (inactive) in [7] and -4.92% (inactive) in [8].

Regarding `Cc1ccc2c(C)nc(Nc3nc(CSc4nnnn4-c4ccccc4)cc(=O)[nH]3)nc2c1`, the viability in experiment [1] is 98%; in experiment [3] it was 98% (inactive); in [4], 48.6% (inactive); in experiment [6] (setting [15]), 78%; in experiment [6] (setting [16]), 50.7%. For the same compound, in experiment [2], the Her2 level is 80% (inactive). In addition, the differential viability (reversal) in experiment [6] (H69AR cells + 2 uM doxorubicin) was -27.3% (inactive). Also, the inhibition in experiment [7] was -5.47% (inactive); in [8], 1.31% (inactive).

With `CCOC(=O)Cc1nnc2c(Nc3ccccc3F)nc3nonc3n12`, the viability was 108% in experiment [1]; 108% (inactive) in experiment [3]; 36.9% (inactive) in experiment [4]; 31.5% in experiment [6] (setting [15]); 12.6% in [6] (setting [16]). Also, the Her2 level in [2] is 95.5% (inactive). Besides, the differential viability (reversal) in experiment [6] (H69AR cells + 2 uM doxorubicin) was -18.9% (inactive). Also, the inhibition in [7] is -3.9% (inactive); in [8] it was -2.54% (inactive).

For `CC(=O)N1CCN(c2ccc(NC(=O)c3ccc(C(C)(C)C)cc3)cc2)CC1`, the viability is 74.5% in [1]; 74.5% (inactive) in experiment [3]; 38.7% (inactive) in experiment [4]; 56.6% in experiment [6] (setting [15]); 44.2% in experiment [6] (setting [16]). The Her2 level in experiment [2] was 94% (inactive). The differential viability (reversal) in [6] (H69AR cells + 2 uM doxorubicin) was -12.4% (inactive). Also, the inhibition in experiment [7] was -6.08% (inactive); in [8] it was -11.3% (inactive).

For the origin of these results see PubChem BioAssay.
